Measurements from PubChem BioAssay AID2284162 (EPA ToxCast).
Activity calls are given as the source filed them. How the source made its calls: active means hit-call score of the fitted dose curve at least 0.9, where 1 is the maximum; inactive means score below 0.9.

Each molecule was assayed against human Histamine Receptor H1, HRH1 (gene 3269) (UniProt P35367) (assay: ERF_FR_GPCR_hHRH1: Eurofins (ERF) G Protein-Coupled Receptor (GPCR) Radioligand Binding LeadHunter Assay for human Histamine Receptor H1 Antagonism, conducted at France lab site).
human Histamine Receptor H1, HRH1 (gene 3269), sequence (P35367 whole entry, looked up): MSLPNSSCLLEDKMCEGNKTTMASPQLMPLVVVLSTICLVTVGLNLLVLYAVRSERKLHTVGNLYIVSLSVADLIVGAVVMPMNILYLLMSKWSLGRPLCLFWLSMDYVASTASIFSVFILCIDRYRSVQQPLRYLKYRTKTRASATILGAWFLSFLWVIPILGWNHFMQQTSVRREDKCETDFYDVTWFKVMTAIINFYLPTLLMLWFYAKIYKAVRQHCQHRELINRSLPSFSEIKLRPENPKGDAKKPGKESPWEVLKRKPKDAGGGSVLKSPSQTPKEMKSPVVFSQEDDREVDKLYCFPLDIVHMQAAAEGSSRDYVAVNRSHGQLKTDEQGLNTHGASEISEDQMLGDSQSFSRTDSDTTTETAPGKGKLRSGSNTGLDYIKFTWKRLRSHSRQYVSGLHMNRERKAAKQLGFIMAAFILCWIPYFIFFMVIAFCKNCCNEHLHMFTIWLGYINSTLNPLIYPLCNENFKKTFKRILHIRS
Procedure: ERF_FR_GPCR_hHRH1 is a biochemical, single-readout assay that uses extracted gene-proteins in a cell-free assay. Measurements were taken 1 hour after chemical dosing in a 96-well plate. See H1 Human Histamine GPCR Binding (Antagonist Radioligand) Assay, Cerep.ERF_FR_GPCR_hHRH1 is an assay component calculated from the ERF_FR_GPCR_hHRH1 assay. It is designed to measure radioligand binding using a type of binding reporter as detected by scintillation counting with radiometry technology.Data from the assay component ERF_FR_GPCR_hHRH1 was analyzed at the assay endpoint, ERF_FR_GPCR_hHRH1, in the positive analysis fitting direction relative to DMSO as the negative control and baseline of activity. Using a type of binding reporter, loss-of-signal activity can be used to understand changes in binding as they relate to gene HRH1. To generalize the intended target to other relatable targets, this assay endpoint is annotated to the gpcr intended target family, where the subfamily is histamine.
Human cells are incubated for 60 minutes at room temprature with [3H]pyrilamine ligand (1 nM) and Pyrilamine as control inhibitor. Test Sample Requirements: Minimum for 1) Screen: 60 ul of 10 mM stock -OR- 1 mg (pre-weighed) for 10 uM final testing. 2) Dose Response: 90 ul of 10 mM stock -OR- 1 mg (pre-weighed) for a top concentration at 10 uM.

How did the AC50 turn out when O=C(/C=C/c1ccc(O)cc1)CC(=O)/C=C/c1ccc(O)cc1 was run?
The AC50 was 1460 nM (active).
